The record followed here is the OligoGym collection.

What all share (assay): pooled miR-30 sensor sort-seq; sequence = guide strand
Conditions in all cases: shRNA

The target of assay [1] is LIPK.
Assay [2] addresses LITAF.
For assay [3], the target named is LIPA.
The target in assay [4] is LMO4.
Assay [5] deals with LONP1.
In assay [6] the target is LNX1.
In assay [7] the target is LNPEP.
Note: reference of the scale not given here.

Turning to TTGTAGTGTGGAATCAGCTTGT, the sensor-assay potency score (higher = more potent) in assay [1] came to 0.39.
ATAACTGTTAACAGCCACTGTC had a sensor-assay potency score (higher = more potent) in assay [2] of -0.861.
For TATGACATGAGTGCAAACGTGG, in assay [3], the sensor-assay potency score (higher = more potent) is -0.073.
Take TAGTGGATTGCTCTGAAGTGAA: the sensor-assay potency score (higher = more potent) in assay [4] is -0.987.
Turning to TTATAGGACAGCTGACTCACGA, in assay [2], the sensor-assay potency score (higher = more potent) came out at 0.0157.
The same measure, in the same setting: as for AATAACTGTTAACAGCCACTGT, the figure is -0.0828.
With TTACAAAGTAGTATTCGCCCTG, the sensor-assay potency score (higher = more potent) in assay [3] was 0.166.
Take TATAGGACAGCTGACTCACGAT: the sensor-assay potency score (higher = more potent) in assay [2] was -0.462.
TATTGTAAGGAAATGATGCTGC: in assay [3], the sensor-assay potency score (higher = more potent) stood at 0.625.
In assay [1], TAGGTCTTGGTAAATTTCCTGA returned a sensor-assay potency score (higher = more potent) of -0.456.
Turning to ATCTTCTGTCTCAACTAGGTAT, the sensor-assay potency score (higher = more potent) in assay [3] is -0.881.
On to TAACTGTTAACAGCCACTGTCT, for which, in assay [2], the sensor-assay potency score (higher = more potent) was -0.461.
Regarding TTGACGTCGTAGACATCTGCAA, the sensor-assay potency score (higher = more potent) in assay [3] is -0.272.
TATTGCTGTTGGAACTTCCATC yielded a sensor-assay potency score (higher = more potent) in assay [1] of -0.879.
The same measure, in the same setting: in the case of AACACCTTAACTACTCGCCTGG it was -0.456.
In the case of TAGAGCATGTAAAACACTTAAG, the sensor-assay potency score (higher = more potent) in assay [4] was -1.33.
TATCTTAATCTTTTTAGCCAGT had a sensor-assay potency score (higher = more potent) in assay [1] of -0.586.
Take TAACAGCCACTGTCTCTTCATA: in assay [2], the sensor-assay potency score (higher = more potent) is -1.19.
As for TTAAGATGATACACATTGCCTT, the sensor-assay potency score (higher = more potent) in assay [4] was -0.509.
With TGACTCACGATCATCTTGTTGC, the sensor-assay potency score (higher = more potent) in assay [2] was -0.0822.
In the case of TAATGTTGTATAAAGGAGGTGT, the sensor-assay potency score (higher = more potent) in assay [1] is 0.558.
With TTCAGTATGACATGAGTGCAAA, the sensor-assay potency score (higher = more potent) in assay [3] is -1.31.
On the same count and under the same terms, as for TTGACTATGCACCTGCTGCAGG, the figure is -0.688.
The sequence TTCCTTTCTTGTCATAACCATA showed a sensor-assay potency score (higher = more potent) in assay [1] of -1.36.
On the same count and under the same terms, as for TTTCTTGTCATAACCATACATA, the figure is -0.84.
On the same count and under the same terms, in the case of TAGCTTTCGATTGCACACTTTG it was -1.01.
TAACCTAATGTAGTCATTTCTG came in with a sensor-assay potency score (higher = more potent) in assay [4] of -0.956.
In the case of TAATTGGATTGTTATTGGGGAT, the sensor-assay potency score (higher = more potent) in assay [2] is -0.833.
Same read-out and setting: in the case of TTAACAGCCACTGTCTCTTCAT it was -0.139.
Still for that read-out and setting: as for TAATGGTCCACGTCCTGCAGGG, the figure is -0.698.
Take TTGTTGTAACATCATACTCTTC: in assay [1], the sensor-assay potency score (higher = more potent) is -0.891.
For TTGGTGTAACAGGACGTGCCGA, the sensor-assay potency score (higher = more potent) in assay [4] was -0.708.
On to ACAGTAATGGTCCACGTCCTGC, for which, in assay [2], the sensor-assay potency score (higher = more potent) is -1.32.
Still for that read-out and setting: as for TTGCAGGAAGGACAACACATTT, the figure is -1.76.
For the sequence TATATCCATCTTCTGTCTCAAC, the sensor-assay potency score (higher = more potent) in assay [3] was -1.24.
Regarding TTTGTCACCAAACAACACCTTA, the sensor-assay potency score (higher = more potent) in assay [1] is -0.763.
On the same count and under the same terms, in the case of TATTTAACTGTGACAACTGGAG it was -0.414.
On to ATCTGCAGCACTGACTCCCTGT, for which the sensor-assay potency score (higher = more potent) in assay [5] is -0.477.
On to TTCAAGGCAATGATGTCCCGGA, for which, in assay [5], the sensor-assay potency score (higher = more potent) is -0.021.
Still for that read-out and setting: in the case of TCTCTCTTTAGAAAGACGCCGA it was -0.565.
TTGGATAATGATATGGACCAGT had a sensor-assay potency score (higher = more potent) in assay [6] of -0.0255.
The same measure, in the same setting: in the case of TAGTTAGAGTAATTCTTCCTTT it was -0.396; in that of TTTATTCTTCCATCTCTGCTTA, 0.44.
Turning to TGAAGCGGAAGTACTCTCGGTT, the sensor-assay potency score (higher = more potent) in assay [5] is -0.124.
Regarding TTGAGTACTATCGAGGATGATG, the sensor-assay potency score (higher = more potent) in assay [6] was -0.956.
As to TTTTGTTCTTCTCTGCTTCAGA, in assay [7], the sensor-assay potency score (higher = more potent) was -0.123.
ATCCTTGTCGTCCTTCTCCAGG had a sensor-assay potency score (higher = more potent) in assay [5] of -1.37.
In the case of TAATACAATATCTTTACAGTTA, the sensor-assay potency score (higher = more potent) in assay [6] was -0.86.
In the case of TTTCTCATTACTTTCATCTGTG, the sensor-assay potency score (higher = more potent) in assay [7] is 0.22.
Turning to TTCAAATTCCTTCTTCAGCAGG, in assay [5], the sensor-assay potency score (higher = more potent) is -0.339.
Regarding TACAGAAACAGCAACCACGATG, the sensor-assay potency score (higher = more potent) in assay [7] is -0.798.
The same measure, in the same setting: in the case of TTCTGTACAAGCTTATTCCAGT it was -0.169.
For TAGTGAAACCGATCTCCCGGGA, the sensor-assay potency score (higher = more potent) in assay [4] is -0.538.
Sequence TTCTTCGTAATACAATATCTTT showed a sensor-assay potency score (higher = more potent) in assay [6] of -1.2.
TACTGTGTCAGTAACTTTCTGG gave a sensor-assay potency score (higher = more potent) in assay [7] of 0.276.
Same read-out and setting: as for TTGTTGTATAAAAAGTTCCTTT, the figure is -0.495.
Take AAACACTGGATGATCTTCCCGG: the sensor-assay potency score (higher = more potent) in assay [5] amounted to 0.233.
Turning to TAAGATGATACACATTGCCTTG, the sensor-assay potency score (higher = more potent) in assay [4] was -0.884.
TTATAGATGAGGTCTGTCTGAA had a sensor-assay potency score (higher = more potent) in assay [7] of 0.0575.
Turning to TCGTCGATGAGGATCAGGGGGT, the sensor-assay potency score (higher = more potent) in assay [5] was -0.954.
